This is an account of results in PubChem BioAssay (EPA / NIEHS).

“And” between values parts separate entries of the source, which are not always exact repeats. Identical values can stand only once. The source holds several records for some structures; these can differ, active in one and inactive in another. The source made the active and inactive calls. How the source made its calls: active means hit-call score of the fitted dose curve at least 0.9, where 1 is the maximum; inactive means score below 0.9.

This assay can be described thus: CCTE_Shafer_MEA_dev_burst_rate: CCTE's Neural Network Formation Assay for Burst Rate, Shafer Lab (AID 2284042). Here is the method:
CCTE_Shafer_MEA_dev assay is conducted using Axion Biosystems 48 well microelectrode array (MEA) plates and Maestro recording system. Each well of the MEA plate contains a grid of 16 microelectrodes embedded in the culture surface. Electrically active cells, such as neurons, can be cultured over the electrodes, and electrical activity in these cells can be recorded extracellularly. The spontaneous firing of neurons is captured from each electrode on a microsecond timescale providing both temporally and spatially precise data. […] The CCTE_Shafer_MEA_dev assay uses primary cultures of rat cortical neurons. Recordings are made on days post-plating 5, 7, 9 and 12. As these cultures mature over time, neural networks develop functional activity and form cohesive networks in which electrical activity can be highly coordinated. CCTE_Shafer_MEA_dev_burst_rate is 1 of 19 assay components of the CCTE_Shafer_MEA_dev assay. It measures the frequency of single-electrode bursts (temporally-clustered groups of action potential firing) as the total number of bursts divided by the length of the recording in a microelectrode array (MEA) using Axion Biosystems Maestro 768 channel amplifier with the AxIS adaptive spike detector. The mean bursting rate is averaged across the active electrodes to report a well-mean value. To collapse across multiple recordings made on days post-plating 5, 7, 9 and 12, the trapezoidal area-under-the-curve of the component is calculated.Data from the assay component CCTE_Shafer_MEA_dev_burst_rate was analyzed into 1 assay endpoint. This assay endpoint, CCTE_Shafer_MEA_dev_burst_rate, was analyzed in the negative analysis fitting direction relative to DMSO as the negative control and baseline of activity. Using a type of functional reporter, gain or loss-of-signal activity can be used to understand electrical activity.
On the day prior to culture, each well was coated thoroughly with 150 uL of 0.05% polyethyleneimine (PEI, Sigma Cat P3143) in 50 mM HEPES (Sigma Cat H7523) at a pH of 8. The plate was incubated at 37C for one hour. PEI was rinsed out with 500 uL of sterile water three times. Plates were stored at 4C until the day of culture. This culture was plated at a seeding density of 1.5 x 10^5 cells/well on a 48-well MEA plate, prepared as described above. Cells were administered via a 25 uL media/laminin ([…]; Sigma Cat L2020-1MG) drop directly onto the microelectrode array, as adding the cells with the laminin results in better attachment than pre-coating with laminin. After 2 hours, an additional 475 uL of cortical media was added and the cells returned to the incubator. Exposure starts at day 0 of plating and is continued over twelve days of network development until the experiment is terminated. Cells are fed with fresh medium on DIV 5 and 9, following the recordings on those days. The entire volume of media in the well is exchanged and any vehicle or compound treatment is renewed. Complete details are found in OP-NHEERL/ISTD/SBB/TJS/2015-03-r0 (available on request, email shafer.tim@epa.gov). Measurement of the electrical activity is non-invasive, and recordings can be made from the same plate over multiple different days of the culture. In cortical neurons, this allows for the measurement of extracellular action potentials over the period during which networks form in the MEA plate.
`CCNC(=O)NC(=O)C(C#N)=NOC`: the compound was called inactive.

As for `COP(=S)(OC)SCn1nnc2ccccc2c1=O`, the compound was classed as inactive. The AC50 is the concentration giving half of the maximal activity seen. As for `C=C(C)CN(CC)c1c([N+](=O)[O-])cc(C(F)(F)F)cc1[N+](=O)[O-]`, the half-maximal activity concentration (AC50) was 13.3 µM (active).

On to `CC1(C)C(C(=O)OC(C#N)c2cccc(Oc3ccccc3)c2)C1(C)C` (configuration not stated), for which the result was inactive. As to `O=C(Nc1ccccc1-c1ccc(Cl)cc1)c1cccnc1Cl`, the concentration at half-maximal activity (AC50) was 4.18 µM (active) and 3.1 nM (active); the outcome was inactive. In the case of `COP(=O)(OC)O/C(C)=C/C(=O)N(C)C`, the compound was called inactive.

In the case of `CCOP(=O)(OCC)Oc1nc(Cl)c(Cl)cc1Cl`, the outcome was inactive. As for `CC(C)=CC1C(C(=O)OCc2coc(Cc3ccccc3)c2)C1(C)C` (configuration not stated), the result was inactive. As for `CCN(CC)c1nc(C)cc(OP(=S)(OC)OC)n1`, the result was inactive. Take `COP(=S)(OC)Oc1ccc([N+](=O)[O-])c(C)c1`: the compound was classed as inactive. Turning to `CNC(=O)Oc1cccc2ccccc12`, the AC50 is 4.84 µM (active) and the call was inactive. For the compound `CCSC(=O)N1CCCCCC1`, the call was inactive. For `CN/C(=N\[N+](=O)[O-])NCc1cnc(Cl)s1`, the compound was classed as inactive. As to `CC1(C)C(C=C(Cl)Cl)C1C(=O)OC(C#N)c1cccc(Oc2ccccc2)c1` (configuration not stated), the AC50 is 3.77 µM (active) and the outcome was inactive.

For the compound `CO/N=C(/C1=NOCCO1)c1ccccc1Oc1ncnc(Oc2ccccc2Cl)c1F`, the half-maximal activity concentration (AC50) was 789 nM (active) and 637 nM (active). Consider `COC(=O)N(C(=O)N1CO[C@@]2(C(=O)OC)Cc3cc(Cl)ccc3C2=N1)c1ccc(OC(F)(F)F)cc1`, for which the result was inactive. With `CCCN(CC)CC1COC2(CCC(C(C)(C)C)CC2)O1` (configuration not stated), the half-maximal activity concentration (AC50) is 0.136 µM (active). Consider `CS(=O)(=O)c1cc(C(F)(F)F)ccc1C(=O)c1cnoc1C1CC1`, for which the outcome was inactive.

As to `CCOC(=O)C(C)OC(=O)c1cc(Oc2ccc(C(F)(F)F)cc2Cl)ccc1[N+](=O)[O-]` (configuration not stated), the outcome was inactive. The same measure, in the same setting: as for `N#CN=C1SCCN1Cc1ccc(Cl)nc1`, the entry is “inactive”. In the case of `O=C1C2CC=CCC2C(=O)N1SC(Cl)(Cl)Cl` (configuration not stated), the outcome was inactive. Take `Cc1c(COC(=O)[C@@H]2[C@H](/C=C(\Cl)C(F)(F)F)C2(C)C)cccc1-c1ccccc1`: the AC50 was 768 nM (active) and 2.7 µM (active). For the compound `CC(C)(C)C(=O)C(Oc1ccc(Cl)cc1)n1cncn1` (configuration not stated), the compound was classed as inactive. As to `CS(=O)(=O)c1ccc(C(=O)C2C(=O)CCCC2=O)c([N+](=O)[O-])c1`, the compound was classed as inactive.
